Reference: PubChem BioAssay AID624415 (National Center for Advancing Translational Sciences (NCATS), 2012)
Hit rate of the full screen: of about 390,000 compounds, about 60 (0.02%) were called active. Rule as the data show it: active = activity change below about -50%; inconclusive = between about -30% and that limit; inactive = weaker than that. The list comes from a sample in which actives are over-represented; it also holds similar structures and randomly drawn compounds.

Each compound was assayed against Mucolipin-1 (Homo sapiens) (UniProt Q9GZU1) (assay: qHTS for Inhibitors of the Human Mucolipin Transient Receptor Potential 1 (TRPML1)). Details: TRPML1-inducible cells, Ca2+ dye fluorescence, FDSS; stronger effect = lower value; inhibition of EC80 agonist-evoked calcium signal.
Excerpt: Mutations of human Mucolipin transient receptor potential 1 (TRPML1) cause type IV mucolipidosis (ML4), a devastating neurodegenerative disease in young children. […] Currently, there is no treatment for ML4. […] Under physiological conditions, TRPMLs regulate membrane trafficking by transducing information about PI(3,5)P2 levels into changes in juxtaorganellar Ca2+, thereby triggering membrane fusion/fission events in the late endocytic pathways (endolysosomal trafficking). In addition, TRPML1 mediates release of Fe2+ from late endosomes and lysosomes, which is essential for cellular iron metabolism. Thus, impaired ion (Ca2+ and Fe2+) homeostasis underlies lysosomal dysfunction and ML4 phenotypes. In ML4 cells, the problem is twofold. First, defective Ca2+-dependent membrane trafficking due to TRPML1-deficiency causes accumulation of lipids and other bio-materials in the lysosome. The second strike comes from the lysosomal iron overload (due to impairment of TRPML1's Fe2+ conductivity), which converts the accumulated materials into the nondegradable (resistant to lysosomal degradation) lipofuscin (also called aging pigment) in the lysosome. Lipofuscin accumulation dramatically compromises the functions of lysosomes.
Niemann-Pick type C (NPC) disease is another lysosome storage disease (LSD) with severe neurodegeneration during the childhood. Currently, there is no cure for NPC. […] Thus, TRPML1 is likely to be an essential regulator of lysosome ion homeostasis. We specifically hypothesize that stimulating TRPML1's Fe2+/Ca2+ channel activity in the lysosome using synthetic agonists can alleviate neurodegeneration associated with ML4 or NPC.
To this end, a high throughput screen was developed in a miniaturized format to screen against the Molecular Libraries Small Molecule Repository (MLSMR) to find small molecules that act either as inhibitors or agonist against the TRPML1 channel.
NIH Chemical Genomics Center [NCGC]
NIH Molecular Libraries Probe Centers Network [MLPCN]
Assay Submitter (PI): Haoxing Xu, University of Michigan Ann Arbor
TRPML1-DL cells are dissociated from flasks, counted and, brought up to a density of 500,000 cells per mL of media containing a 1X Tet inducer. Using a Multidrop Combi, 3 uL of this cell solution is dispensed to each well of a 1536 TC treated, black, clear bottom hi base plate for a final cell density of 1,500 cells per well. The assay plates are incubated overnight (approximately 16 hours) at 37 degrees C and 5% CO2. Using a Multidrop Combi, 2 uL of ABD Ca8 no wash dye plus quencher is added to each well. The assay plates incubate at room temperature in the dark for 45-90 minutes. The assay plate is read on the FDSS using the following protocol: 10 second baseline read, 23 nL of compounds and controls are added using 1536 pintool, agonist read for 110 seconds, 1 uL EC80 addition (4 uM final 54-4 diluted in media), antagonist read for 110 seconds.
% is scaled to controls: 0 for no effect and ±100 for the full control effect.
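Also: stimulus is agonist 54-4 at its EC80 concentration.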

Chain of Mucolipin-1 (Homo sapiens) (Q9GZU1 whole entry, looked up, the tested form may be a part): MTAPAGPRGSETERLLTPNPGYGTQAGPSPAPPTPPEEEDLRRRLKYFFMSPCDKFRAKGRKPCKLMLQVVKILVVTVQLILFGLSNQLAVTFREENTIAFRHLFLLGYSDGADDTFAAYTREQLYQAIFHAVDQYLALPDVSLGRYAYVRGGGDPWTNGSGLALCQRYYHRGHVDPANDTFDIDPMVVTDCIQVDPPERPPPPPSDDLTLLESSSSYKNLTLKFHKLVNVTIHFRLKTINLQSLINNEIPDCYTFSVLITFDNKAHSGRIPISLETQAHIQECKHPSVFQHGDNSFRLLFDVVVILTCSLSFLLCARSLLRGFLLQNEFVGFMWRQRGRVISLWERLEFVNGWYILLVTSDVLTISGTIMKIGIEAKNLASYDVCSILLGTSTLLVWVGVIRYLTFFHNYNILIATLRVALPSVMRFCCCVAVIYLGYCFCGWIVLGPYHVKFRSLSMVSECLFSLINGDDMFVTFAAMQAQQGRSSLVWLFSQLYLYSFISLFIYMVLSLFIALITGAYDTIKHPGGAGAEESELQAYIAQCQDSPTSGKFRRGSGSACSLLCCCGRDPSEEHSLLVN

Activity change, negative = inhibition, inactive:
Cn1nnnc1SCCCNCc1ccc(Cl)cc1 25.2%
C=C1CCN(Cc2ccc(OC)cc2)S(=O)(=O)c2ccccc21 57%
CCN(CC)CCNC(=O)Cn1ncc2c3ccccc3n(Cc3ccccc3C)c2c1=O 1.87%
COC(=O)c1scc(-c2ccc(C)cc2)c1S(=O)(=O)Nc1cc(Cl)c(OC)cc1OC 37.6%
Cc1cccc(Cn2c(SCc3ccc(C(=O)N4CCC(C)CC4)cc3)nc3ccncc32)c1 10.3%
CCc1ccc(CNC(=O)c2ccc(CS(=O)c3ccc(Br)cc3)o2)cc1 (stereo not drawn) 34.7%
Cc1cc(C)cc(OCC(=O)Nc2c(C(=O)c3ccccc3)oc3ccccc23)c1 -3.38%
COc1ccc(Br)cc1C1C2C=CCC(C)C2C(=O)N1Cc1ccccc1 (stereo not drawn) 20.3%
CCOC(=O)c1ccc(-c2ccc(/C=C(\C#N)C(=O)Nc3ccc(OCC)cc3)o2)cc1 10.3%
CCOc1ccccc1CNC(=O)c1cnc2c(-c3ccc(OCC)c(OCC)c3)c(C)nn2c1C -5.19%
COc1ccc(NC(=O)NC(C)c2c(-n3cccc3)sc(C)c2C)cc1OC (stereo not drawn) 12.5%
N#Cc1ccccc1Cn1cnc2nc3c(cc2c1=O)CCCC3 -15.7%
O=C(CCc1nc(CN2CCN(S(=O)(=O)c3ccc(Cl)cc3)CC2)no1)N1CCCCC1 8.21%
O=C(O)c1ccc(Nc2nc(-c3ccccc3)c3cc(Br)ccc3n2)cc1 16.7%
COc1ccccc1-c1ccnc2[nH]n(-c3ccccc3)c(=O)c12 -0.876%
CCc1ccc(CNC(=O)C2CCN(c3nn4cc(-c5ccc(F)cc5)nc4s3)CC2)cc1 20.9%
COc1ccc(Cl)cc1S(=O)(=O)Nc1cccc(C(=O)O)c1 -0.499%
Cc1ccc2nc(CN3CCN(S(=O)(=O)c4ccc(C)c(C)c4)CC3)oc2c1 -6.53%
C=COC(=O)N1CCN(/[N+]([O-])=N/Oc2ccc([N+](=O)[O-])cc2[N+](=O)[O-])CC1 5.96%
Cc1cc(NC(=O)c2ccc(-c3ccc(Cl)cc3)o2)cc(-c2nc3ncccc3o2)c1O -5.56%
CCc1nn(CC(=O)N2CCN(c3cccc(C(F)(F)F)c3)CC2)c(=O)c2cc3occc3n12 2.52%
COc1ccc(CC(=O)N2CC(=O)Nc3ccc(Br)cc3C2c2ccc(F)cc2)cc1OC (stereo not drawn) 5.98%
O=C(NCCC1=CCCCC1)c1ccc2c(c1)N(Cc1ccccc1F)C(=O)c1ccccc1S2(=O)=O 3.43%
CSc1nc(=O)c2c(n1C)NC(=O)CC2c1ccccc1OC(C)C (stereo not drawn) -8.74%
CC1CN(C(=O)N2CCC(C(=O)NCc3ccco3)CC2)c2cc(Cl)ccc2O1 (stereo not drawn) 31.2%
Cc1ccc2c(=O)c(C(=O)c3ccc(F)cc3)cn(CC(=O)NC3CCCCC3)c2n1 -15.9%
CCN(CC)CCNC(=O)CN1N=C(c2ccc(OC)cc2)CCC1=O -7.95%
CCc1ccc2ncc3c(-c4ccc(C)cc4)nn(CC(=O)NCc4ccccc4)c3c2c1 1.33%
Cc1ccc(CN(C(=O)c2ccccc2[N+](=O)[O-])c2ccccn2)cc1 3.72%
C#CC(C)(CC)NC(=O)Cn1nnc(-c2ccc(OCc3c(F)cccc3Cl)cc2)n1 (stereo not drawn) -6.13%
COc1ccccc1-c1nnc(C2CCN(C(=O)c3ccc(Cl)cc3)CC2)o1 -16.2%
Cc1cc(C)cc(NC(=O)Cc2csc(C)n2)c1 2.64%
COc1ccc(C(CCN2CCOCC2)c2c(OC)cc(OC)c3c2OC(=O)CC3c2ccc(OC)cc2)cc1 (stereo not drawn) -3.63%
COC(=O)c1ccc(-c2nc3cc(NC(C)=O)ccc3o2)cc1 12.1%
Oc1ccc(Cl)cc1C1C=C(c2ccc3c(c2)OCO3)NC(c2c(F)cccc2Cl)N1 (stereo not drawn) -4.64%
Cn1c(=O)c2c(nc(SCC(=O)Nc3ccc(F)cc3)n2Cc2ccc(Cl)cc2)n(C)c1=O 3.84%
COc1ccc(C2/C=C\CN(C(=O)c3ccc(C)cc3)C(Cc3ccccc3)C(=O)N2Cc2ccc(F)cc2)cc1 (stereo not drawn) -1.58%
Cc1cc(N2CCOCC2)nc2ccc(NC(=S)N3CCN(Cc4ccccc4)CC3)cc12 -15.7%
COc1cccc(CNC(=O)CCc2nc(-c3ccc(C)cc3)no2)c1 15.3%
Cc1ccc(C)c(N2CCN(C(=O)C3CCC(CNS(=O)(=O)c4cccs4)CC3)CC2)c1 (stereo not drawn) 13.9%
COc1ccc(C2CC(O)(c3ccccc3)Oc3cc(C)cc(C)c32)cc1 (stereo not drawn) 9.65%
COc1ccc(N2C(=O)CS(=O)(=O)C23C(=O)N(Cc2ccc(C)cc2)c2ccccc23)cc1Cl (stereo not drawn) 40.4%
Cc1ccc(-c2nn3c(=O)cc(CN4CCN(C(=O)Nc5cccc(C(F)(F)F)c5)CC4)nc3s2)cc1 -11.5%
CCNS(=O)(=O)c1cc(-c2nnc(Nc3cccc(C(F)(F)F)c3)c3ccccc23)ccc1C -9.21%
O=C1CN(Cc2ccccc2)S(=O)(=O)c2ccccc21 2.64%
COc1ccc(NC(=O)CSc2nnc(-c3nnn(-c4ccc(F)cc4)c3C)o2)cc1 30.2%
Cc1ccc(Cl)cc1-n1ncc2c(N3CCC(C(N)=O)CC3)ncnc21 0.447%
COc1ccc(Cl)cc1NC(=O)Cn1c(=O)c2ccccc2n2nncc12 11.3%
CCCn1c(=N)c(C(=O)NCc2ccccc2)cc2c(=O)n3cccc(C)c3nc21 -0.876%
O=C(Nc1cccc2cccnc12)C(F)(F)F -10.4%
Cc1ccc(C)c(N2C(=O)N(Cc3c(F)cccc3Cl)c3ccccc3S2(=O)=O)c1 -2.54%
CCC(=O)N1CCc2cc(Br)cc(S(=O)(=O)Nc3ccc(C)cc3C)c21 11.5%
Cc1ccc(C)c(Oc2c(C(F)(F)F)oc3c(CN4CCN(C)CC4)c(O)ccc3c2=O)c1 11.9%
O=C(NCc1ccc(F)cc1)c1ccc2nc(N3CCCCC3)sc2c1 -15.1%
CC(=O)N1CCCc2cc(S(=O)(=O)Nc3ccc(Cl)cc3F)ccc21 0.189%
Cc1ccc(OCC(=O)Nc2ccc(OCc3cc(=O)n4c(C)csc4n3)cc2)cc1C 21.1%
Cc1nn(C(C)C(=O)NCCc2ccccc2)c(=O)c2c1sc1ccccc12 (stereo not drawn) -5.78%
CCCOc1ccc(C(=O)Nc2ccc3oc(-c4cccc(Cl)c4Cl)nc3c2)cc1 -2.03%
Cn1c(=O)c(=O)n(C)c2cc(NC(=O)c3ccccc3Br)ccc21 18.3%
COc1cc(OC)cc(C(=O)Nc2c(C(=O)Nc3ccc(F)cc3)oc3ccccc23)c1 -0.263%
Cc1ccc(C)c(Cn2c(CCCNC(=O)C3CCCCC3)nc3ccccc32)c1 22.7%
COc1cc(NC(=O)c2noc3c2CSc2ccccc2-3)cc(OC)c1OC 8.19%
COc1cc(OC)cc(-c2nc3nc(C)c(CCC(=O)Nc4ccccc4)c(C)n3n2)c1 -13.4%
